# Data reported in PubChem BioAssay AID463195 (Sanford-Burnham Center for Chemical Genomics, 2010).
# About 4,600 (1.4%) of roughly 330,000 compounds were called active. The list comes from a sample in which actives are over-represented; it also holds similar structures and randomly drawn compounds. Values without a mark were called inactive.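 Rule for the calls: active = inhibition of 40% or more at the single tested concentration; inactive = the rest.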
# Experiment: growth inhibitors of isogenic TIM10 control yeast, primary screen, counter-screen for tim10-1 yeast inhibitor project, luminescence, uHTS (AID 463195);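 note: wild-type TIM10 isogenic control strain grown at permissive 25 °C; 0% = DMSO yeast wells and 100% = minimal medium wells without yeast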
# Conditions: S. cerevisiae TIM10 strain growth, BacTiter-Glo luminescence, 24 h; at 10 µM; active compounds read high
row,SMILES,inhibition
1,C=CCN(c1ccc(Cl)cc1)S(=O)(=O)c1cccc(C(=O)OCC(=O)N(C)C)c1,-12.8%
2,COc1cc2ccccc2cc1C(=O)Nc1ccc(NC(=O)c2cccs2)cc1,-34.6%
3,Cc1cccc(/C(N)=N/OC(=O)c2ccccc2Cl)c1,71.3% (active)
4,O=C1c2ccccc2S(=O)(=O)N1CC(O)Cn1c2ccccc2c2ccccc21 (centres undefined),79.5% (active)
5,Cc1ccccc1N(C(=O)Cc1cccs1)C(C(=O)NC1CCCCC1)c1cn(C)nc1C (centres undefined),18.5%
6,Cc1ccc(Nc2nc(C)cc(C)c2C(N)=O)cc1,6.89%
7,S=C(NNC(=S)NC1CC2C=CC1C2)NC1CC2C=CC1C2 (centres undefined),11.5%
8,COc1ccccc1CNC(=O)CCCNS(=O)(=O)c1cccc2nsnc12,0.215%
9,CCOC(=O)/C(C#N)=C\c1c(C)cc(C)c(COC(C)=O)c1C,19%
10,O=C(Nc1ccc(O)cc1)c1ccc(NC(=O)c2ccco2)cc1,-7.64%
11,O=C(CCN1C(=O)[C@@H]2Cc3ccccc3CN2C1=O)NCc1ccccc1,4.78%
12,O=C(Nc1cccc(CCc2ccccn2)c1)c1ccc(Cl)cc1,1.78%
13,Cc1ccccc1N1CC(C(=O)Nc2nnc(SCCC3OCCO3)s2)CC1=O (centres undefined),4.72%
14,CC(=O)OCC(COC(C)=O)OC(C)=O,5.8%
15,CCn1c(SCC(=O)NC2CC2)nnc1-c1ccncc1,-12.4%
16,COc1ccccc1C(=O)N/C(=C/c1ccco1)C(=O)Nc1ccc(C(=O)O)cc1,-3.06%
17,Cc1cccc([C@@H]2[C@@H]3C(=O)N(Cc4ccccc4)C(=O)[C@@H]3[C@]3(C)C(=O)N(c4ccc(Br)cc4)C(=O)N23)c1,4.22%
18,Cc1nc(-c2ccc(Cl)cc2)sc1C1(C)CC(c2ccc(Br)cc2)=NO1 (centres undefined),7.58%
19,O=C(CCCN1C(=O)CCC1=O)Nc1ccc(Cl)c(C(F)(F)F)c1,-0.757%
20,Oc1ccc(-c2cccc(-c3ccc(O)cc3)c2)cc1,-32.3%

row,SMILES,inhibition
1,COC(=O)c1onc(-c2c(OC)cc(OC)cc2OC)c1C(=O)OC,6.8%
2,O=C(Nc1ccc2oc(-c3ccccc3F)nc2c1)c1ccco1,67.2% (active)
3,Cc1cccc(NC(=S)NCc2ccc3[nH]c4c(c3c2)CCCC4)c1,42.9% (active)
4,Cc1ccc(Nc2nc(-c3ccc(O)cc3O)cs2)nc1,11.7%
5,CCC1(CC)NC(=O)N(Cc2nc3ccccc3s2)C1=O,0.882%
6,O=C1c2ccccc2C(=O)c2c1cccc2N1CCN(Cc2ccccc2)CC1,41.3% (active)
7,Cc1ccc(S(=O)(=O)n2nc(OC(=O)C(C)(C)C)cc2N)cc1,17.1%
8,Cc1nc2sc(C(=O)c3ccccc3)c(N)c2c2c1CCCC2,41.5% (active)
9,C=CCn1c(C2CC(=O)N(c3ccc(C)cc3)C2)nc2ccccc21 (centres undefined),0.772%
10,O=C(COC(=O)Cc1ccc([N+](=O)[O-])cc1)NC1CCCCCC1,11.9%
11,O=[N+]([O-])c1cc(C(F)(F)F)ccc1NCCc1ccncc1,6.18%
12,O=C(CN1CCCCC1)NC(=O)Nc1ccccc1F,-12.6%
13,COc1ccccc1C(=O)CSc1cccc[n+]1[O-],-4.59%
14,O=C(O)CSc1ccc(S(=O)(=O)N2CCCC2)cn1,8.26%
15,C[C@H](NC(=O)OC(C)(C)C)c1nnc(SCC(=O)Nc2ccc(Br)cc2)o1,9.84%
16,Cc1noc(C)c1S(=O)(=O)Nc1cc(C(F)(F)F)ccc1N1CCOCC1,14.8%
17,O=C(OCC(=O)c1cccs1)c1ccc([N+](=O)[O-])o1,14.1%
18,O=C(O)c1cccc2c1C(=O)N(C1CCCCC1)C2,17.6%
19,O=C(COC(=O)C1CCCO1)Nc1nc(-c2ccc(F)cc2)cs1 (centres undefined),2.65%
20,Cn1c(=O)c2c(SCC(=O)NCC3CCCO3)nc(CC(C)(C)C)nc2n(C)c1=O (centres undefined),20.8%

row,SMILES,inhibition
1,CC(C)COc1ccc(C(=O)OCC(=O)NCCC2=CCCCC2)cc1,11.3%
2,Cc1nccc(-c2ccc(-n3c(C)ccc3C)cc2)n1,6.83%
3,CN1C(=O)c2ccc(C(=O)Nc3ccc(Br)cn3)cc2C1=O,3.52%
4,Cc1ccc(C)c(NC2=NCC(=O)N2c2ccc3c(c2)OCCO3)c1,2.39%
5,Fc1ccc(Cn2nnnc2C(c2cccs2)N2CCCCCC2)cc1 (centres undefined),23.6%
6,COCCNC(=S)N(CCc1c(C)[nH]c2ccc(C)cc12)Cc1cccnc1,-1.03%
7,CN(C(=O)CSc1nnc(N)s1)c1c(N)n(Cc2ccccc2)c(=O)[nH]c1=O,10.2%
8,CCN(CC(=O)NC(C)C)C(=O)CCNC(=O)c1ccc(Cl)cc1,10.6%
9,CC1CCC(NC(=O)C2c3ccccc3C(=O)N2Cc2ccc3c(c2)OCO3)CC1 (centres undefined),0.084%
10,CCC1C/C(=C/c2cccs2)C(=O)/C(=C/c2cccs2)C1 (centres undefined),8.85%
11,COc1ccc(C(=O)N2CCCC(C(=O)c3ccccc3OC)C2)cc1OC (centres undefined),1.3%
12,COc1ccc(-c2cc(-c3ccc(N)cc3)nc(N)c2C#N)cc1OC,41% (active)
13,N/C(=N\OC(=O)CC1CCCCC1)c1ccccc1,38%
14,O=C(Nc1ccc(C(F)(F)F)cc1)c1cccc(-n2cnnn2)c1,93% (active)
15,COC(=O)c1c(NC(=O)CSc2nncs2)sc2c1CCCCC2,43.7% (active)
16,CN(c1ccc(OCC(=O)NC2=NCCS2)cc1)S(=O)(=O)c1ccc(F)cc1,-18.2%
17,Cc1cccc(C(=O)NCC(=O)OCC(=O)N(C)CC(=O)Nc2ccccc2Cl)c1,-5.14%
18,Cc1cc(C)c(S(=O)(=O)c2ccccc2)c(OC(=O)c2c(F)cccc2Cl)n1,59.8% (active)
19,CCC(CC)C(=O)Nc1c2c(nn1-c1ccc(C)cc1)CS(=O)(=O)C2,4.97%
